Compound activity as filed in PubChem BioAssay.
ALOX12 inh: blocks human arachidonate 12S-lipoxygenase; P18054; purified 12hLO, xylenol orange hydroperoxide absorbance; Potency, µM (series often up to 108 µM), most hits filed as inhibitors; hit rate 1.1% among 580,000; active = well fitted curve in the direction sought with a large enough effect; inconclusive = small, poorly fitted or top-dose-only effect, or another doubt; inactive = no such curve, though single readings can be large; an effect the other way counts as inactive or inconclusive
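Purified human 12hLO at 150 nM in 25 mM Hepes, 0.01% Triton X-100, pH 7.0, preincubated 15 min at room temperature with compound. Reaction started with 40 uM arachidonic acid, 30 min at room temperature. Hydroperoxide measured by Fe-xylenol orange, 573/405 nm absorbance ratio.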
Rango dissoc inh: inhibition of RanGTP-driven Rango-importin beta dissociation | Biochemical FRET Rango-importin beta, RanGTP-induced dissociation | Potency, µM (series often up to 46.1 µM) | hit rate 0.071% among 340,000 | AID 540253; note: nearly all actives have a fitted effect of over 45% in size
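Compounds preincubate 5 min with complex of recombinant Rango and importin beta in PBS with 1 mM DTT. Ran (0.6 uM) loaded with 2 mM GTP plus 0.2 uM RCC1 starts dissociation; FRET is recorded 45 min later.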
ClpP mod: qHTS Assay for Activators of ClpP; ATP-dependent Clp protease proteolytic subunit (Bacillus subtilis (strain 168)), P80244; purified B. subtilis ClpP, FRET peptide cleavage, 20 min; Potency, µM (top dose mostly 57.5 µM); hit rate 1.9% among 340,000; AID 651965, 2013; active = well fitted falling curve with a large enough effect; inconclusive = small, poorly fitted or top-dose-only effect; inactive = no such curve, though single readings can be large or run the other way; note: the source files actives as falling curves though it sought activators and does not explain the sign; nearly all actives have a fitted effect of over 65% in size
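ClpP 10 microg/mL final, pH 8 Tris/KCl buffer with BSA, glycerol, Tween-20; compound pinned in; FRET-FV substrate; RT 20 min; Ex320/Em430; ΔFRET vs ADEP 5.8 microM, DMSO, no enzyme.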
TSG101-PTAP inh: blocks PTAP/TSG101 interaction to inhibit HIV-1 budding; Q99816; Fluorescence polarization, FITC-PTAP peptide / Tsg101 binding; Potency, µM (series often up to 115 µM), usual class: inhibitors; 340,000 tested, under 10 active; active = well fitted inhibition curve with a large enough effect in the main read-out, with a control signal flat, not every such curve was filed as active; inconclusive = small, poorly fitted or top-dose-only effect, or effect the other way, or a change in a side signal; inactive = no such curve, though single readings can be large or run the other way
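Fluorescence polarization binding of Tsg101 binding domain (10 uM final) to FITC-labeled PTAP peptide (50 nM final) in HEPES pH 7.5 buffer with NaCl, Tween 20, EDTA, TCEP. Compounds added before peptide; binding 20 min at RT.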
TDP1 block: TDP1 (human) enzyme inhibition; Potency, µM (top dose mostly 130 µM), actives largely listed as inhibitors; Q9NUW8; AID 485290; recombinant TDP1, AlphaScreen DNA substrate cleavage; hit rate 0.28% among 350,000; active = well fitted curve in the direction sought with a large enough effect; inconclusive = small, poorly fitted or top-dose-only effect, or another doubt; inactive = no such curve, though single readings can be large; an effect the other way counts as inactive or inconclusive; note: nearly all actives have a fitted effect of over 40% in size
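Tdp1 1 nM final; 15 min RT w/ cpd; substrate 15 nM, 5 min; beads 10 ug/ml, 10 min; AlphaScreen read. Neg ctrl: no enzyme.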
Rango-impB inh: Rango-importin beta binding inhibition. Q14974. Rango CFP/YFP FRET sensor + importin beta, 45 min. Potency, µM (titrated, usually from 92.2 µM). hit rate 0.031% among 340,000; note: nearly all actives have a fitted effect of over 15% in size
Target sequence (Q14974 whole entry, looked up): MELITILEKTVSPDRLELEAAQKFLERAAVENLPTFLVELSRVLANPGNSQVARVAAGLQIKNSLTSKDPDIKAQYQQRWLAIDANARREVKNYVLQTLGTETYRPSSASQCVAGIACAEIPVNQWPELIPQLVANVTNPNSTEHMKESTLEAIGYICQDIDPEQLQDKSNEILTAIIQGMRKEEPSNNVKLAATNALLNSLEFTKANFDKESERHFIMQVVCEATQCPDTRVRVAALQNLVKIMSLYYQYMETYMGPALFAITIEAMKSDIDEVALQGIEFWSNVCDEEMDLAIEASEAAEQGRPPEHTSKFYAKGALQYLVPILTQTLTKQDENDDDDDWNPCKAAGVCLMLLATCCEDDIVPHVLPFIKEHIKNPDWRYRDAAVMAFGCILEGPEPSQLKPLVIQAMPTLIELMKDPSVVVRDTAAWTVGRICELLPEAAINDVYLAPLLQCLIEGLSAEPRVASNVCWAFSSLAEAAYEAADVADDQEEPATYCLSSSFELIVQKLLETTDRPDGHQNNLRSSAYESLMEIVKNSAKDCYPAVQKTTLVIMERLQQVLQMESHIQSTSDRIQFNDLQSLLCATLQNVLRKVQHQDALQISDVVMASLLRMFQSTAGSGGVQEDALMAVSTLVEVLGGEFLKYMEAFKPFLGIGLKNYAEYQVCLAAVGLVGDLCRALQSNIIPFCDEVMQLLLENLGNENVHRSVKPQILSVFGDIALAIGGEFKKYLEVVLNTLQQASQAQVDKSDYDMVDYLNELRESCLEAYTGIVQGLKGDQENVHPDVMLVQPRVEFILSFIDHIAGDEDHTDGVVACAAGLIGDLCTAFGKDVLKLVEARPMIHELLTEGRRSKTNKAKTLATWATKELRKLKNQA
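FRET biosensor (snurportin 1 IBB flanked by EYFP and cerulean), 50 nM, with compound 5 min, then 0.125 microM importin beta in PBS, 1 mM DTT, 0.02% Tween-20, 0.1% BSA. CFP/YFP ratio read after 45 min at room temperature; pre-read flags interference.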
Hits are given with their value; ! = repeats disagree; [ ] = another dose, or the depositor's remark. This is a sample that favours compounds with a hit; in the whole collection about 2.4% have one here. Unless noted, calls come from the whole dose curve.

Screening NCCc1cc(O)c(O)cc1O returned ALOX12 inh inconclusive, Rango dissoc inh inconclusive, ClpP mod inactive, TSG101-PTAP inh inactive, TDP1 block 0.251µM and Rango-impB inh inconclusive.
For CCCCc1ccc2[nH]c(C)c(CCN)c2c1 the results were ALOX12 inh 3.16µM.
Screening CC(C)CCOC(=O)c1c(N)n(CC2CCCO2)c2nc3ccccc3nc12 (configuration not stated) returned ALOX12 inh inactive, Rango dissoc inh inconclusive, ClpP mod 28.2µM, TSG101-PTAP inh inactive, TDP1 block inactive and Rango-impB inh inconclusive.
For CCCCc1ccc2[nH]cc(CCN)c2c1 the results were ALOX12 inh inactive, Rango dissoc inh inactive, ClpP mod inactive, TSG101-PTAP inh inactive, TDP1 block inactive and Rango-impB inh inactive.
For O=C(COc1ccccc1)N1CCN(CC2CC=CCC2)CC1 (configuration not stated) the results were ALOX12 inh 0.631µM, Rango dissoc inh inactive, TSG101-PTAP inh inactive, TDP1 block inactive[0.0935 µM] and Rango-impB inh inactive.
`CCn1c(C2CCNCC2)nn(C)c1=O` gave ALOX12 inh inactive.
Screening Cn1c2ccccc2c2cnn(CC(=O)N3CCC4(CC3)OCCO4)c(=O)c21 returned TDP1 block inactive.
Screening Cc1cc(OCC(=O)NC2CCS(=O)(=O)C2)c2c3c(c(=O)oc2c1)CCC3 (configuration not stated) returned ALOX12 inh inactive, Rango dissoc inh inactive, ClpP mod 3.16µM, TSG101-PTAP inh inactive, TDP1 block inactive and Rango-impB inh inactive.
Cn1cc(C(=O)N2CCC3(CC2)OCCO3)c2c3ccccc3n(C)c2c1=O was read as ALOX12 inh inactive, Rango dissoc inh inactive, ClpP mod 14.1µM, TSG101-PTAP inh inactive, TDP1 block inactive and Rango-impB inh inactive.
`CC(C)OCCCNC(=O)c1c(N)n(CC2CCCO2)c2nc3ccccc3nc12` (configuration not stated) gave ALOX12 inh inactive, Rango dissoc inh inconclusive, ClpP mod 14.1µM, TSG101-PTAP inh inactive and Rango-impB inh inconclusive.
`CN1CCC(N2C[C@@H]3OCC(=O)N[C@@H]3C2)CC1` gave ALOX12 inh inactive.
Screening CN1CCCC1c1ccc(=O)[nH]c1 (configuration not stated) returned ALOX12 inh inactive, Rango dissoc inh inactive, ClpP mod 31.6µM, TSG101-PTAP inh inactive and Rango-impB inh inactive.
For COC(=O)C1=Nc2ccccc2/C1=C\c1c(O)n(-c2ccc(Br)cc2)c(=O)[nH]c1=O the results were ALOX12 inh 35.5µM, Rango dissoc inh inactive, ClpP mod inactive, TSG101-PTAP inh inactive, TDP1 block inactive and Rango-impB inh inactive.
COc1ccc(OC)c(S(=O)(=O)NC[C@H]2C[C@@H]3CCN2C[C@@H]3c2cc(-c3ccc(F)cc3)nn2C)c1 was read as ALOX12 inh inactive.
Screening O=C(COc1ccccc1)N1CCN(CC2CC3C=CC2C3)CC1 (configuration not stated) returned ALOX12 inh inconclusive, Rango dissoc inh inactive, ClpP mod inactive, TSG101-PTAP inh inactive, TDP1 block inactive and Rango-impB inh inactive.
For O=C(NC[C@H]1C[C@@H]2CCN1C[C@@H]2CN1CCN(c2ccc(F)cc2)CC1)c1ccco1 the results were ALOX12 inh inactive.
For Cc1c(OCC(F)(F)F)ccnc1CS(=O)c1nc2ccccc2[nH]1 (configuration not stated) the results were ALOX12 inh 12.2µM!, Rango dissoc inh inactive, ClpP mod inactive, TSG101-PTAP inh inactive, TDP1 block inactive and Rango-impB inh inactive.
For COc1ccc2c3c1OC1C(O)C=CC4C(C2)[N+](C)(C)CCC341 (configuration not stated) the results were ALOX12 inh 44.7µM, Rango dissoc inh inactive, ClpP mod inactive, TSG101-PTAP inh inactive and Rango-impB inh inactive.
Screening COc1cccc(N2C(=O)/C(=C/c3ccc(C)o3)C(=O)NC2=S)c1 returned ALOX12 inh 10µM, Rango dissoc inh inactive, ClpP mod inactive, TSG101-PTAP inh inactive and Rango-impB inh inactive.
CCOC(=O)C(C)Oc1cc(C)cc2oc(=O)c3c(c12)CCCC3 (configuration not stated) was read as ALOX12 inh inactive, Rango dissoc inh inconclusive, ClpP mod 15.8µM, TSG101-PTAP inh inactive, TDP1 block inactive and Rango-impB inh inactive.
`COC(=O)c1nc(-c2ccc3c(n2)C(=O)C(N)=C(OC)C3=O)c(N)c(-c2ccc(OC)c(OC)c2O)c1C` gave ALOX12 inh 15.8µM, Rango dissoc inh inactive, TSG101-PTAP inh inactive, TDP1 block inactive and Rango-impB inh inconclusive.
Screening C[N+]1(CC(COCc2ccccc2)OC(=O)Cc2ccccc2)CCOCC1 (configuration not stated) returned ALOX12 inh 39.8µM, Rango dissoc inh inactive, ClpP mod inactive, TSG101-PTAP inh inactive, TDP1 block inactive and Rango-impB inh inactive.
For Cn1c(C(=O)N2CCC3(CC2)OCCO3)cc2c(=O)n(C)c3ccccc3c21 the results were ALOX12 inh inactive, Rango dissoc inh inactive, ClpP mod inactive, TSG101-PTAP inh inactive, TDP1 block inactive and Rango-impB inh inactive.
`Cn1c2ccccc2c2c(C(=O)N3CCC4(CC3)OCCO4)cn(C3CCCCC3)c(=O)c21` gave ALOX12 inh inactive, Rango dissoc inh inconclusive, ClpP mod 17.8µM, TSG101-PTAP inh inactive, TDP1 block inactive and Rango-impB inh inactive.
Cc1cc(OCC(=O)NCC2CCC(C(=O)O)CC2)c2c3c(c(=O)oc2c1)CCC3 (configuration not stated) was read as ALOX12 inh inactive, Rango dissoc inh inactive, ClpP mod inactive, TSG101-PTAP inh inactive and Rango-impB inh inactive.
COC(=O)C(C)Oc1cc(C)cc2oc(=O)c3c(c12)CCC3 (configuration not stated) was read as ALOX12 inh inactive, Rango dissoc inh inactive, ClpP mod inactive, TSG101-PTAP inh inactive, TDP1 block inactive and Rango-impB inh inactive.
For O=C(O)CC[n+]1ccc(-c2cc[n+](CCC(=O)O)cc2)cc1 the results were ALOX12 inh 14.1µM.
Cc1cc(OCC(=O)OC(C)C)c2c3c(c(=O)oc2c1)CCCC3 was read as ALOX12 inh inactive, Rango dissoc inh inactive, ClpP mod 35.5µM, TSG101-PTAP inh inactive, TDP1 block inactive and Rango-impB inh inactive.
Screening O=C(C1CCC1)N1[C@H]2CC[C@@H]1c1cnc(-c3ccc(F)cc3)nc1C2 returned ALOX12 inh inactive.
